In the GenesisPotency data set:
Out of some 290,000 compounds screened, about 3,000 (1%) were called active. Rule as the data show it: active = inhibition mostly above about 36% (no sharp cut-off); inactive = mostly below about 34%. This excerpt belongs to a sample that is enriched for actives.

What follows are compounds tested against T1, Nucleotide-binding oligomerization domain-containing protein 1, Homo sapiens (UniProt Q9Y239) (assay: NOD1 signaling inhibitors, primary screen, cell-based, luminescence, uHTS (AID 1578)).
T1 sequence (whole entry): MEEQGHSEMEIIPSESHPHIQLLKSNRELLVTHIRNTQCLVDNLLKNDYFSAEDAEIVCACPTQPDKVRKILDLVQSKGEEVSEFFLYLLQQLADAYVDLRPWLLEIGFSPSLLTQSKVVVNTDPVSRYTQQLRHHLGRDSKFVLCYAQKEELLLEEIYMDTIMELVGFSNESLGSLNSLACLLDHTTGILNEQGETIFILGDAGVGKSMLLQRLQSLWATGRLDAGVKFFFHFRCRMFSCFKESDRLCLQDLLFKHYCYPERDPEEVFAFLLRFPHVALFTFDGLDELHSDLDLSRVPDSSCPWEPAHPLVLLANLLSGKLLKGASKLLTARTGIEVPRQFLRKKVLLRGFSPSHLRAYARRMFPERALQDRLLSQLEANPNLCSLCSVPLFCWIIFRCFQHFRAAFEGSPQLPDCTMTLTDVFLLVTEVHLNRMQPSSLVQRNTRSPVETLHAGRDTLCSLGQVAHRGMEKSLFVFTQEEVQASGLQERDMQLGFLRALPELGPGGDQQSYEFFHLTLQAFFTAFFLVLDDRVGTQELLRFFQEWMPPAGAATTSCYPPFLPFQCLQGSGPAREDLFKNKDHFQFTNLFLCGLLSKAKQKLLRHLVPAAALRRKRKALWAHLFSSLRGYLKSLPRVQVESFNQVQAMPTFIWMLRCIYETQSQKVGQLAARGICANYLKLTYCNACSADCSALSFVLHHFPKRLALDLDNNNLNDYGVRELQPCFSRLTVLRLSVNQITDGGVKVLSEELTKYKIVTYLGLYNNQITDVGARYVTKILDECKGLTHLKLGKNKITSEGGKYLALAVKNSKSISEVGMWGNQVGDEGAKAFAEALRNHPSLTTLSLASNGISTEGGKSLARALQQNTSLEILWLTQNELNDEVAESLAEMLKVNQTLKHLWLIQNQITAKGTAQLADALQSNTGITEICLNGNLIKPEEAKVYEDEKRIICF

SMILES	outcome
O=Cc1cn(Cc2cccc([N+](=O)[O-])c2)c2ccccc12	active
O=C(c1ccc(Cl)cc1)C1CCCN(Cc2cccc3ncccc23)C1 (centres undefined)	active
Cc1nn(C(C)(C)C)c(C)c1/C=N/OC(=O)Nc1ccc(Cl)cc1	active
COc1ccc(-c2cc(-c3ccccc3)[n+](C)c(-c3ccccc3)c2)cc1.[O-][Cl+3]([O-])([O-])[O-]	active
NC(=O)c1cn(C2OC(CO)C(O)C2O)c2ncnc(N)c12.O (centres undefined)	active
C[C@H]1CCC[C@@H](O)CCC/C=C/c2cc(O)cc(O)c2C(=O)O1	active
CC(C)(C)c1ccc(CSc2cnn(C(C)(C)C)c(=O)c2Cl)cc1	active
Cc1nc2c(=O)n(C)c(=O)nc-2n(C)n1	active
COc1ccc(-[n+]2c(-c3ccccc3)cc(-c3ccc(C)cc3)cc2-c2ccccc2)cc1.[O-][Cl+3]([O-])([O-])[O-]	active
Cc1cccc(-n2c(/C=C/c3ccc([N+](=O)[O-])o3)nc3ccccc3c2=O)c1	active
C[C@]12CCC3C(CCC4=CC(O)CC[C@@]43/C=N/O)C1(O)CCC2C1=CC(=O)OC1 (some centres undefined)	active
CCn1nc(/C=C/c2ccccc2)nc2c(=O)n(C)c(=O)nc1-2	active
CC(=O)OC[C@]12CCC(C)=C[C@H]1O[C@@H]1[C@H](O)[C@@H](OC(C)=O)[C@@]2(C)[C@]12CO2	active
CCCCN=C[C@]12CCC(O)CC1(O)CCC1[C@@H]2CC[C@]2(C)[C@H](C3C=CC(=O)O3)CCC12O (some centres undefined)	active
O=c1c2ccccc2nc(/C=C/c2ccccc2O)n1-c1ccccc1O	active
CCC(C)NC(=O)CCC(=O)OC1O[C@H]2OC3(C)CC[C@H]4[C@H](C)CCC(C1C)C24OO3 (some centres undefined)	active
O=c1c2ccccc2nc(/C=C/c2ccc([N+](=O)[O-])o2)n1-c1ccc(O)cc1	active

SMILES	outcome
CC[C@@]1(O)C(=O)OCc2c1cc1n(c2=O)Cc2cc3ccccc3nc2-1	active
CCn1nc(-c2ccccc2)nc2c(=O)n(C)c(=O)nc1-2	active
C=C1C(=O)O[C@@H]2C[C@@H](C)[C@@H]3C4OC4C(=O)[C@@]3(C)[C@@H](O)[C@H]12 (some centres undefined)	active
COc1ccc(Oc2cc(NC(=O)c3nn(C)cc3[N+](=O)[O-])cc([N+](=O)[O-])c2)cc1	active
CCCCCn1c(=O)c(C(=O)Nc2cnccn2)c(O)c2ccccc21	active
CC(=O)c1c(C)n(C2CCCCC2)c2ccc(O)cc12	active
CC1=CC(=Cc2sc3ccccc3[n+]2C)C=C(C)O1.[O-][Cl+3]([O-])([O-])[O-]	active
Cc1nn(C(C)(C)C)c(C)c1/C=N/OC(=O)Nc1ccc(Cl)c(Cl)c1	active
CCC(C)C(NC(=O)CCCNC(=O)CCC(=O)OC1O[C@H]2OC3(C)CC[C@H]4[C@H](C)CCC(C1C)C24OO3)C(=O)O (some centres undefined)	active
C=C1C(=O)O[C@@H]2C[C@@H](C)[C@@H]3C=CC(=O)[C@@]3(C)[C@@H](OC(=O)CC(=O)O[C@H]3[C@@H]4C(=C)C(=O)O[C@@H]4C[C@@H](C)[C@@H]4C=CC(=O)[C@]43C)[C@H]12	active
CC(C)[C@H]1C(=O)O[C@H](C(C)C)C(=O)N(C)[C@@H](C(C)C)C(=O)O[C@H](C(C)C)C(=O)N(C)[C@@H](C(C)C)C(=O)O[C@H](C(C)C)C(=O)N1C	active
CCOc1ccc(-c2c(C)n(-c3ccc(OCC)cc3)c3[n+]2CCCCC3)cc1.[O-][Cl+3]([O-])([O-])[O-]	active
CCOc1ccc(-c2cc(C)[n+](CCN(CC)CC)c(-c3ccc(OCC)cc3)c2)cc1.[O-][Cl+3]([O-])([O-])[O-]	active
C[C@@H]1O[C@@H](O[C@H]2C[C@@H](O)[C@]3(CO)[C@H]4[C@H](O)C[C@]5(C)[C@@H](C6=CC(=O)OC6)CC[C@]5(O)[C@@H]4CC[C@]3(O)C2)[C@H](O)[C@H](O)[C@H]1O	active
CC(C)CC(NC(=O)CCCNC(=O)CCC(=O)OC1O[C@H]2OC3(C)CC[C@H]4[C@H](C)CCC(C1C)C24OO3)C(=O)O (some centres undefined)	active
C=C1C(=O)O[C@H]2C[C@@H](C)[C@@H]3C=CC(=O)[C@@]3(C)C[C@H]12	active
CCCCCCn1c(=O)c(C(=O)Nc2cnccn2)c(O)c2ccccc21	active
